Experiment [1] concerns the target Lysosomal acid glucosylceramidase (Homo sapiens) (UniProt P04062). Nature of the experiment: Glucocerebrosidase-p2 (AID 348; in the data active = potency below about 10 µM; note: potency is the fitted concentration of half-maximal effect). Particulars: purified GBA, blue fluorogenic substrate, 40 min. The procedure, abridged:
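Normal human glucocerebrosidase (0.2 nM) with blue fluorogenic substrate (80 uM final) in citrate/phosphate pH 5.9 with 10mM sodium taurocholate, 0.01% tween-20; 40 min RT, NaOH/glycine stop; fluorescence Ex 365/Em 440; AC50 from a titration from 0.6 nM upwards.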

Experiment [2] can be described thus: AP1 Signaling Pathway (AID 357).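 Note: ME-180 reporter cells stimulated with EGF at its EC50 level; % is set by controls: 0 for no effect and ±100 for the full control effect.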 Conditions: ME-180 AP-1-bla reporter, EGF-induced, beta-lactamase ratio, 5 h; at 7.69 µM (top of the series) unless noted. The procedure, abridged:
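A ratiometric CCF4 readout (405 nm excitation; 460 and 530 nm emission) quantified AP-1-driven beta-lactamase in ME-180 cells after 5 h with compound and EC50 EGF; AC50 values were derived for activators and inhibitors.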

Experiment [3] deals with Cytochrome P450 1A2 (Homo sapiens) (UniProt P05177). Nature of the experiment: p450-cyp1a2 (AID 410; calls by dose curve; note: potency is the fitted concentration of half-maximal effect;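 for activity change, negative = inhibition: -100% = full effect of reference inhibitor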). Conditions: recombinant CYP1A2, luciferin-ME demethylation, luminescence; series mostly up to 11.4 µM. The procedure, abridged: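 Luminescent demethylation readout: Luciferin-ME (100uM, equal to Km) turned over by 20nM CYP1A2 for 60 min at room temperature after NADPH regeneration addition, following 10 min compound preincubation. Normalization used 57 uM furafylline as full inhibition.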

A short description of experiment [4]: NFAT Signaling Pathway (AID 444).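 Note: carbachol stimulus at about its EC50 of 1 µM final; % is set by controls: 0 for no effect and ±100 for the full control effect.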 Particulars: Jurkat NFAT-bla M1, carbachol, beta-lactamase ratio, 5 h; at 7.69 µM (top of the series) unless noted. The procedure, abridged:
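Read-out: CCF4 FRET ratio (460 nm/530 nm) after 1 h RT dye loading, used for %activity and AC50 from titration series. Cells: Jurkat NFAT-β-lactamase/M1 line, treated with compound plus 1 uM carbachol for 5 h, 37 °C.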

Experiment [5] can be described thus: Stat Signaling Pathway (AID 446).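 Note: ME-180 cervical cancer cells given 40 pM IL-6 alongside compound; SIE-controlled beta-lactamase reporter measured as 460/530 nm FRET emission ratio; % is set by controls: 0 for no effect and ±100 for the full control effect.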 Conditions: ME-180 (cervical carcinoma) SIE beta-lactamase reporter, IL-6 stimulated, 5 h; at 7.69 µM (top of the series) unless noted. The procedure, abridged: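 Emission at 460 and 530 nm (excitation 405 nm) reports SIE-controlled beta-lactamase in ME-180 cells. Cells received compound with 40 pM IL-6 for 5 hrs at 37 C; data scaled between 300 pM IL-6 and 125 nM JAK-inhibitor controls.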

Experiment [6] concerns the target Glucocorticoid receptor (Homo sapiens) (UniProt P04150). Kind of experiment: GR-GFP Redistribution (AID 450;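 active = compounds whose dose series gives a full or clear partial fitted curve of increased nuclear translocation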; note: potency is the fitted concentration of half-maximal effect). Conditions: U2OS GR-GFP nuclear translocation, laser cytometry, 2 h.
The target is the same in experiment [7]. Kind of experiment: GR-EFC Redistribution (AID 451; calls by dose curve; note: potency is the fitted concentration of half-maximal effect). Particulars: CHO-K1 GR-EFC translocation, beta-gal luminescence, 2 h. The procedure, abridged:
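Translocation of GR-ED fusion to nuclear EA restores b-gal, read by luminescence after 1 h room-temperature detection. Engineered CHO-K1 biosensor cells, 1,000/well, exposed 2 h at 37 C to titrations up to 46 uM final.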

In experiment [8] the target is Mitogen-activated protein kinase 10 (Mus musculus) (UniProt Q61831). Kind of experiment: JNK3 AlphaScreen Assay (AID 530).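 Note: kinase came from lysate of stimulated human HepG2 cells; signal reports phosphorylation of biotinylated GST-cJun 1-79 at Ser73 with 10 µM ATP; % is set by controls: 0 for no effect and ±100 for the full control effect.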 Particulars: JNK3 lysate, c-Jun phosphorylation; series mostly up to 11.4 µM. The procedure, abridged:
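qHTS titrations with 15 min compound pre-incubation before adding ATP (10 uM final). Read-out: AlphaScreen of Ser73-phosphorylated biotin-GST-cJun using HepG2 lysate JNK3 activated by IL-1β and TNFα.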
For orientation: Bead proximity is the source of the signal in Alpha formats.

Experiment [9] concerns the target 3',5'-cyclic-AMP phosphodiesterase 4B (Homo sapiens) (UniProt Q07343). Kind of experiment: qHTS Assay for Inhibitors of PDE-IV (AID 607; active = well fitted activation curve with a large enough effect in the main read-out, with a control signal flat, not every such curve was filed as active; note: % of control where 0% means no effect). Particulars: HEK293 ACTOne CNG channel cells, membrane potential fluorescence; series mostly up to 22.9 µM. The procedure, abridged:
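The readout is membrane depolarisation from a cAMP-sensing CNG channel, detected with a potential dye at ex 535/em 590. Cells were HEK293-derived (endogenous PDE-IV) at 1000 cells/well, titrated up to 22.9 uM final.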
(In general: In qHTS, concentration-response curves come from the screen itself.)

Values without a mark were called inactive. Records with an inconclusive call do not appear. Activity calls are given as the source filed them. Unless noted, calls come from the whole dose curve; as a rule, active = well fitted curve in either direction with a large enough effect (not every such curve was filed as active); inconclusive = small, poorly fitted or top-dose-only effect, or another doubt; inactive = flat fitted curve, though single readings scatter. Residues, ends and D or L forms follow the SMILES beside them. Some results are limits rather than exact numbers.

Chain of 3',5'-cyclic-AMP phosphodiesterase 4B (Homo sapiens) (Q07343 whole entry, looked up): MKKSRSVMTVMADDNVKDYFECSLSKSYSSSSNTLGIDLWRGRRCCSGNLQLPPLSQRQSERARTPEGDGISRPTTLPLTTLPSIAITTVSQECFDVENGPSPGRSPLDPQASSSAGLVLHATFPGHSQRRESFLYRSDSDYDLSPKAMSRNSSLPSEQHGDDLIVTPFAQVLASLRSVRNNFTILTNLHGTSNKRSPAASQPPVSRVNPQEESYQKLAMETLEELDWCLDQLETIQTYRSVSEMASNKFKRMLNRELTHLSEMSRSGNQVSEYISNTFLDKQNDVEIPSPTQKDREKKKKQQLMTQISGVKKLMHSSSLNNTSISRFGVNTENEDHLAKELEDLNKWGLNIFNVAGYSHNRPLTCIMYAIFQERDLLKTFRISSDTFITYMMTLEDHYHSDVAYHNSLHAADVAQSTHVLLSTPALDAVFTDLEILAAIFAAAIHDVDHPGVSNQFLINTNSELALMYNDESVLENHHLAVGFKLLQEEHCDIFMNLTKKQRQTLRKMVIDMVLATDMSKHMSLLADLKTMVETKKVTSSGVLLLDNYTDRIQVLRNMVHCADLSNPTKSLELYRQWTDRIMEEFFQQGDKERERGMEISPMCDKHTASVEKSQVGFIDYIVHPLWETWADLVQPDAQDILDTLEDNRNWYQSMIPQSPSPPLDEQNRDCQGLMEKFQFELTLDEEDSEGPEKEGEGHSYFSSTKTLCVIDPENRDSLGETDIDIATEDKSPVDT
Chain of Lysosomal acid glucosylceramidase (Homo sapiens) (P04062 whole entry, looked up): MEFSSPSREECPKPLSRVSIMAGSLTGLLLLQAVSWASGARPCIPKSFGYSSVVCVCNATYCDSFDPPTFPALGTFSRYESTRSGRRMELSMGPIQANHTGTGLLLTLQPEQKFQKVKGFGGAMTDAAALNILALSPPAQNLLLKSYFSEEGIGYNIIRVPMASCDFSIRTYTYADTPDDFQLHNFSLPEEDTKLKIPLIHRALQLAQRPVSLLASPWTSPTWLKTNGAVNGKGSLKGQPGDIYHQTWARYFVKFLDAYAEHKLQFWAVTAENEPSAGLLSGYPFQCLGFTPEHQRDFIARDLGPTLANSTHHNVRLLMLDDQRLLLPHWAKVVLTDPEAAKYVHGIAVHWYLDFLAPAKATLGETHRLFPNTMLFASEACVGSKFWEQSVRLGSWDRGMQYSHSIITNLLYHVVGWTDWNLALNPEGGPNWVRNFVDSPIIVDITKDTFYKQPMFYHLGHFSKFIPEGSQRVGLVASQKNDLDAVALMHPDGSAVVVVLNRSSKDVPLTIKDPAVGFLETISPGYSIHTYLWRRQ
Chain of Glucocorticoid receptor (Homo sapiens) (P04150 whole entry, looked up): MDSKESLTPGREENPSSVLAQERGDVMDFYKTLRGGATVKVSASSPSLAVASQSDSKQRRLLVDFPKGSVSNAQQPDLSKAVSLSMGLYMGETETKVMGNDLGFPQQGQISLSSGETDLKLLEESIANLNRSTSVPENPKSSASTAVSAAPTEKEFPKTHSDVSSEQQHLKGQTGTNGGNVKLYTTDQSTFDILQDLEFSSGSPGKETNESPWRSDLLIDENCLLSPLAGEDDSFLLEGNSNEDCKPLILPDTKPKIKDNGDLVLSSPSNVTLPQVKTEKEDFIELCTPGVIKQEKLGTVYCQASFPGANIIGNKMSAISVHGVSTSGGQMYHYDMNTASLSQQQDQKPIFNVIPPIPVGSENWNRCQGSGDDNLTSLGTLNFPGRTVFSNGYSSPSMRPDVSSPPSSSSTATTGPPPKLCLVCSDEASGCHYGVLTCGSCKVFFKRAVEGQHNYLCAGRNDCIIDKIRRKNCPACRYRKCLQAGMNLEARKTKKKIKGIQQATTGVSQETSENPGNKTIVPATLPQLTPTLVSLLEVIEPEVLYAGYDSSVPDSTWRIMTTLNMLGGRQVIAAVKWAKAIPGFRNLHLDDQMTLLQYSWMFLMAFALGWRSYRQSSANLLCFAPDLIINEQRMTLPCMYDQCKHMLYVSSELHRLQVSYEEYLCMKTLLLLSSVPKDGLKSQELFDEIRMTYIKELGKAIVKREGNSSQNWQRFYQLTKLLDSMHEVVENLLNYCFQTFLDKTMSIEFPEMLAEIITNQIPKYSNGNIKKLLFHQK
Chain of Cytochrome P450 1A2 (Homo sapiens) (P05177 whole entry, looked up): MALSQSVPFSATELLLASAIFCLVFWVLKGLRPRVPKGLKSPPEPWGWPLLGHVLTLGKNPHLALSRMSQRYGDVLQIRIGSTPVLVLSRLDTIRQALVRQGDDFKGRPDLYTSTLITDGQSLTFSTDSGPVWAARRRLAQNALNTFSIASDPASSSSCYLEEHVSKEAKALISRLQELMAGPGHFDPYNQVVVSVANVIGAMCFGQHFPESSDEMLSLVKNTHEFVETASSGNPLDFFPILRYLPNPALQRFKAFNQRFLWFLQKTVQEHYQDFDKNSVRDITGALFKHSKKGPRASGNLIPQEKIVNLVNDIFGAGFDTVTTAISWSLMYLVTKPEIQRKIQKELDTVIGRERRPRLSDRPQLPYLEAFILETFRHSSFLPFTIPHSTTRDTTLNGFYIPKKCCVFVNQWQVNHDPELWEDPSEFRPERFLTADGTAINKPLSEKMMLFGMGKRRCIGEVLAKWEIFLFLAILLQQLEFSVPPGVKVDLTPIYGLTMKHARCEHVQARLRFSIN

Take `C[C@@H](N)[C@@H](C)Cc1ccccc1`: the results for the Potency in [1], in [6] and in experiment [7] were greater than 11.4 µM, greater than 46 µM and greater than 9.22 µM, respectively. For the same compound, the activity change, negative = inhibition in [2] was 10.1%; in [4], 6.03%. The Potency result in experiment [3], in experiment [8] and in experiment [9] was “inactive” throughout. Also, the activity, negative = inhibition in [5] is 15.9%.
As for `C/C(=C\c1ccc(Cl)cc1)C(C)(C)C(=O)O`, the Potency in experiment [1] was greater than 11.4 µM; in experiment [6], greater than 46 µM; in experiment [7], greater than 9.22 µM. The activity change, negative = inhibition in experiment [2] was 2.81%; in experiment [4] it was -8.85%. Also, the Potency entry in experiment [3], in experiment [8] and in [9] was “inactive” throughout. Moreover, in experiment [5], the activity, negative = inhibition is -7.44%.
As to `O=C(O)Cc1cccnc1`, the Potency is greater than 11.4 µM in experiment [1], greater than 46 µM in experiment [6] and greater than 9.22 µM in experiment [7]. In addition, the activity change, negative = inhibition in experiment [2] is 8.81%; in experiment [4], 15.8%. Further, the Potency result in experiment [3], in experiment [8] and in [9] was “inactive” throughout. For the same compound, the activity, negative = inhibition in experiment [5] is 3.03%.
For the compound `N#C/C(=C\N1CCNC1=S)C(=O)c1ccc2ccccc2c1`, the Potency in experiment [1] was greater than 11.4 µM; in [3], 1.58 µM (active); in [6], greater than 46 µM; in [7], greater than 9.22 µM. In addition, the results for the activity change, negative = inhibition in [2] and in experiment [4] were -19.2% and 5.58%, respectively. For the same compound, the activity, negative = inhibition in [5] was -8.82%. Further, the Potency entry in experiment [8] and in [9] was “inactive” each time.
As to `CCON=C1C(C)(C)C(C)(C)C(C)(C)C1(C)C`, the Potency in [1] was greater than 11.4 µM; in [6] it was greater than 46 µM; in experiment [7] it was greater than 9.22 µM. The results for the activity change, negative = inhibition in [2] and in [4] were 1.12% and 6.28%, respectively. The Potency result in experiment [3], in [8] and in [9] was “inactive” in each case. In addition, the activity, negative = inhibition in experiment [5] is -3.9%.
In the case of `Oc1cc(O)c2c(c1)O[C@@H](c1ccc(O)c(O)c1)[C@H](O[C@@]1(c3cc(O)c(O)c(O)c3)Oc3cc(O)cc(O)c3[C@H](O)[C@@H]1O)C2`, the Potency in experiment [1] was greater than 11.4 µM; in experiment [6] it was greater than 46 µM; in experiment [7], greater than 9.22 µM. Also, the figures for the activity change, negative = inhibition in experiment [2] and in [4] were 9.41% and 13.8%, respectively. Moreover, the Potency result in experiment [3], in [8] and in experiment [9] was “inactive” each time. The activity, negative = inhibition in experiment [5] was -22.3%.
For `N#CC(CC(=O)O)=C(c1ccccc1)c1ccccc1`, the figures for the Potency in [1], in [6] and in experiment [7] were greater than 11.4 µM, greater than 46 µM and greater than 9.22 µM, respectively. Further, the values for the activity change, negative = inhibition in experiment [2], in experiment [3] and in experiment [4] were 6.62%, -14.5% [at 2.29 µM] and -1.1%, respectively. Moreover, in experiment [5], the activity, negative = inhibition is 1.35%. The Potency entry in experiment [8] and in experiment [9] was “inactive” in each case.
With `Cc1cc(Cc2c(C)c(C)c(Cc3cc(C)cc(C(C)(C)C)c3O)c(C)c2C)c(O)c(C(C)(C)C)c1`, the Potency is greater than 11.4 µM in experiment [1], greater than 46 µM in [6] and greater than 9.22 µM in [7]. Further, the results for the activity change, negative = inhibition in [2], in experiment [3] and in [4] were -8.57%, 5% [at 2.29 µM] and 14.4%, respectively. Moreover, the activity, negative = inhibition in [5] was 6.62%. Further, the Potency entry in [8] and in [9] was “inactive” throughout.
For the compound `NCC(=O)NC1(C(=O)O)CCCC1` (HELM PEPTIDE1{G.[O=C(O)C1(N[*:1])CCCC1]}$$$$V2.0), the values for the Potency in experiment [1], in experiment [6] and in experiment [7] were greater than 11.4 µM, greater than 46 µM and greater than 9.22 µM, respectively. In addition, the results for the activity change, negative = inhibition in experiment [2] and in [4] were 4.89% and -2.62%, respectively. The Potency entry in experiment [3], in experiment [8] and in experiment [9] was “inactive” each time. The activity, negative = inhibition in experiment [5] was 12.2%.
Consider `Nc1nc(N)c2[nH]c(CNc3ccc(C(=O)O)cc3)nc2n1`, for which the Potency in experiment [1] was greater than 11.4 µM; in experiment [6] it was greater than 46 µM; in experiment [7], greater than 9.22 µM. The values for the activity change, negative = inhibition in experiment [2] and in [4] were -2.88% and 23.3%, respectively. The Potency entry in experiment [3], in experiment [8] and in experiment [9] was “inactive” each time. Besides, the activity, negative = inhibition in [5] is -0.181%.
As for `CCC(=O)Nc1ncnc2ncn(C(=O)CC)c12`, the values for the Potency in experiment [1], in experiment [6] and in [7] were greater than 11.4 µM, greater than 46 µM and greater than 9.22 µM, respectively. Moreover, the activity change, negative = inhibition is 8.41% in experiment [2] and 1.71% in experiment [4]. Also, the Potency result in experiment [3], in experiment [8] and in [9] was “inactive” each time. The activity, negative = inhibition in experiment [5] was 1.38%.
Turning to `NS(=O)(=O)c1ccc(NC2(C(=O)O)CCCC2)cc1`, the Potency in experiment [1] was greater than 11.4 µM; in experiment [3], 0.794 µM (active); in experiment [6], greater than 46 µM; in experiment [7] it was greater than 9.22 µM. Moreover, the activity change, negative = inhibition is -4.84% in experiment [2] and 2.12% in experiment [4]. In addition, the activity, negative = inhibition in experiment [5] is 11.8%. Moreover, the Potency result in experiment [8] and in experiment [9] was “inactive” in each case.
For the compound `CC1(C)OC[C@@H]2O[C@H](n3cnc4c(N)nc(Cl)nc43)[C@@H](OS(C)(=O)=O)[C@@H]2O1`, the Potency in [1] was greater than 11.4 µM; in [6], greater than 46 µM; in [7], greater than 9.22 µM. Also, the activity change, negative = inhibition was -1.96% in experiment [2], -14.5% [at 2.29 µM] in experiment [3] and -7% in [4]. The activity, negative = inhibition in experiment [5] was -0.333%. In addition, the Potency entry in experiment [8] and in experiment [9] was “inactive” each time.
As for `c1cc(NNc2cccc(-c3nn[nH]n3)c2)cc(-c2nn[nH]n2)c1`, the Potency is greater than 11.4 µM in experiment [1], greater than 46 µM in experiment [6] and greater than 9.22 µM in experiment [7]. Besides, the activity change, negative = inhibition in [2] is 5.72%; in experiment [3] it was -15.5% [at 2.29 µM]; in [4], 2.46%. For the same compound, the activity, negative = inhibition in [5] was 2.5%. Moreover, the Potency result in experiment [8] and in experiment [9] was “inactive” each time.
Regarding `Nc1nccc(Nc2ccc(S(N)(=O)=O)cc2)n1`, the Potency in [1] is greater than 11.4 µM; in experiment [6], greater than 46 µM; in experiment [7], greater than 9.22 µM. The results for the activity change, negative = inhibition in experiment [2] and in experiment [4] were 2.96% and -13.6%, respectively. Besides, the Potency result in experiment [3], in experiment [8] and in experiment [9] was “inactive” each time. The activity, negative = inhibition in [5] was -5%.

The values are drawn from PubChem BioAssay (NCATS).
